Source: PubChem BioAssay (National Center for Advancing Translational Sciences (NCATS))
Most compounds without a hit are left out; they make up all but 1.7% or so of the library.
GLP1R inv ag: qHTS of GLP-1 Receptor Inverse Agonists (Inhibition Mode). 410,000 tested, 1.6% active. Potency, µM (highest dose often 38.3 µM), actives largely listed as inhibitors. HEK293 GLP-1R CRE-luciferase, luminescence, 24 h; GLP-1R form is constitutively active; note: nearly all actives have a fitted effect of over 55% in size
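Inverse agonism was detected as reduced cAMP-driven luciferase luminescence after 24 h compound treatment. The cells were HEK293 clones expressing constitutively active human GLP-1R with the reporter. Reporter-only and GPR119 cell lines served as counterscreen controls.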
GLP1R cytotox: qHTS of GLP-1 Receptor Inverse Agonists: Cytotox Screen; HEK293 cAMP-luciferase reporter cells, luminescence, 24 h; Potency, µM (doses to about 38.3 µM), usual class: inhibitors; 410,000 tested, 0.13% active;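 note: loss of luciferase light is scored as toxicity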
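To flag toxic compounds, the library was rerun on cells for 24 hr at 37 deg C and 5% CO2. Viability-linked luminescence was captured 12 min after adding luciferase detection reagent.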
PTHR1 ag: qHTS for PTHR1 Agonists: Primary Screen. Parathyroid hormone/parathyroid hormone-related peptide receptor (Homo sapiens), Q03431. HEK293 GP2 PTHR1 cells, GloSensor cAMP luminescence, 1 h. Potency, µM (series often up to 115 µM), hits mostly activators. 410,000 tested, 0.075% active. AID 743266, 2014; note: nearly all actives have a fitted effect of over 55% in size
Target sequence (Q03431 whole entry, looked up): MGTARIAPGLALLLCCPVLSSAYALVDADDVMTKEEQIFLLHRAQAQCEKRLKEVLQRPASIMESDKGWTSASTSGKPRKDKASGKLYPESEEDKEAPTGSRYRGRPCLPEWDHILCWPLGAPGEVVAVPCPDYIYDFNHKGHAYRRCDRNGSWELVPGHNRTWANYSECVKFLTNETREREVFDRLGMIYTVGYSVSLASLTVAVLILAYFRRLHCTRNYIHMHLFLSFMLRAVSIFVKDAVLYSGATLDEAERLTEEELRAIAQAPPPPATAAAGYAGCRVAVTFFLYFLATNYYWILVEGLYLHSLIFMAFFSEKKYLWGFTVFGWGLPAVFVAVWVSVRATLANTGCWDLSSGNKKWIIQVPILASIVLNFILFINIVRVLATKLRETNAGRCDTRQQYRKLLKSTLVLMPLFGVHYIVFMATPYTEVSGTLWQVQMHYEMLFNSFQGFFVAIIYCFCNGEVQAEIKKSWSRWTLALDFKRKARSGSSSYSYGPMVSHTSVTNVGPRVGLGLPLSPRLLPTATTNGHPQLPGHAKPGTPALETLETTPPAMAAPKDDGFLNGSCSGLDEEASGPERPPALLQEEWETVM
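HEK-293-derived GP2 cells expressing PTHR1 and a GloSensor cAMP reporter, 3,000/well, plated overnight, given luciferin plus IBMX (each 0.5 mM as added) for 1 h at 37 °C, then compound for 1 h at 37 °C. Luminescence was read after 15 min at room temperature.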
GLP-1R agonist: qHTS of GLP-1 Receptor Agonists. HEK293 GLP-1R CRE-luciferase, luminescence, 4-6 h; cells express a hypersensitive GLP-1R form. 380,000 tested, 0.007% active. Glucagon-like peptide 1 receptor (Homo sapiens), P43220. Potency, µM (titrated, usually from 45.6 µM), hits mostly activators
Each line names hits and unclear results; the compound was inactive in the other large screens. Calls come from the whole dose curve; as a rule, active = well fitted curve in the direction sought with a large enough effect; inconclusive = small, poorly fitted or top-dose-only effect, or another doubt; inactive = no such curve, though single readings can be large; an effect the other way counts as inactive or inconclusive.

COc1ccc2nc(SCC(=O)NC3CCCc4ccccc43)[nH]c2c1 (configuration not stated)	GLP1R inv ag inconclusive
Nc1ncn(C(=S)Nc2ccccc2)n1	GLP1R inv ag inconclusive, GLP1R cytotox 4.5µM
Cc1nc2c(sc(=S)n2Cc2ccco2)c(=O)n1CC(=O)Nc1ccccc1	GLP1R inv ag 4.47µM
Cc1cc(-c2ccc(C)c(S(=O)(=O)N(Cc3cccs3)C(C)C)c2)on1	GLP1R inv ag 13µM (no result: GLP-1R agonist)
CSCCC1NC(=O)N(CC(=O)Nc2c(Cl)cc(Cl)cc2Cl)C1=O (configuration not stated)	none
CCOc1ccc(NC(=O)c2c(NC(=O)c3ccccc3F)sc3c2CCC3)cc1	none (no result: GLP-1R agonist)
CCN(CC(=O)NCc1cccs1)C(=O)c1cccc(S(=O)(=O)N(CC)c2ccccc2)c1	GLP1R inv ag inconclusive
C=C1CCN([C@@H](Cc2ccccc2)C(=O)NCc2ccc(Cl)c(Cl)c2)S(=O)(=O)c2ccccc21	GLP1R inv ag 11µM
CCc1ccc2ncc(S(=O)(=O)c3ccc(Cl)cc3)c(N3CCN(CC)CC3)c2c1	none (no result: GLP-1R agonist)
Cc1nn(-c2ccc(N3CCCC3)nn2)c(C)c1CCC(=O)N1CCN(c2ccccc2F)CC1	none (no result: GLP-1R agonist)
CCCCC(=O)Nc1cc(-c2cn3cccnc3n2)ccc1C	none (no result: GLP-1R agonist)
CCNC(=O)C1(C)CCN(Cc2cccc(Oc3ccccc3)c2)C1 (configuration not stated)	none
Cc1ccc(CN(C)C(=O)CN2C(=O)NC(c3ccccc3)(c3ccccc3)C2=O)c(C)c1	GLP1R inv ag 3.5µM
O=C(c1ccc(Br)o1)N(Cc1ccccc1)Cc1ccccc1	GLP1R inv ag 10µM
COc1ccc(-c2noc(CSc3nc4ccccc4c(=O)n3-c3ccccc3)n2)cc1OC	none
FC(F)(F)c1cccc(NC(=S)NC(c2ccccc2)c2ccccc2)c1	GLP1R inv ag 2.8µM
Cc1ccc(NC(=O)Cc2ccc(-c3ccccc3)cc2)nc1	GLP1R inv ag 10µM
CCOC(=O)c1c(C)n(C)c2ccc(OCC(O)CNCCc3ccccc3)cc12 (configuration not stated)	GLP1R inv ag 11µM, GLP1R cytotox inconclusive
Cc1cc(C)cc(NC(=O)CCNS(=O)(=O)c2cc(Br)cnc2N)c1	GLP1R inv ag 7.94µM
C=C(C)CCC1(C)NC(=O)N(c2ccccc2)N1 (configuration not stated)	GLP1R inv ag 10µM, GLP1R cytotox inconclusive
CCNC(=O)C1(C)CCCN(C(=O)c2ccnc(Cl)c2)C1 (configuration not stated)	none
CCCC1=Nc2cc(C(=O)NC(C)c3ccccc3)ccc2Sc2ccc(C)cc21 (configuration not stated)	GLP1R inv ag 4.5µM
Cc1cc(NCCCN)nc(-c2ccccc2O)n1	GLP1R inv ag 10µM
CC(C(=O)NCCC1=CCCCC1)c1ccc([N+](=O)[O-])cc1 (configuration not stated)	GLP1R inv ag 10µM
COc1cc(NC(=O)COCc2cc(-c3ccc4c(c3)OCO4)on2)c(OC)cc1Cl	none (no result: GLP-1R agonist)
CC1=C(C(=O)Nc2ccc(C)cc2C)C(c2ccccc2)n2ncc(C(=O)Nc3ccccc3)c2N1 (configuration not stated)	GLP1R inv ag inconclusive (no result: GLP-1R agonist)
CC(=O)Nc1ccc(NS(=O)(=O)c2ccc3[nH]c4c(c3c2)CCCCC4)cc1	none
CCOC(=O)C1CCN(C(=O)c2cc3ccc4cccnc4c3[nH]2)CC1	none (no result: GLP-1R agonist)
CCN(CC(=O)Nc1ccc(OC)cc1)C(=O)CSCc1c(C)noc1C	none
CCNC(=O)C1(C)CCCN(Cc2ccc(Oc3ccccc3)cc2)C1 (configuration not stated)	GLP1R inv ag 10µM
CCOc1ccccc1NC(=O)CSc1nc2ccccc2nc1N1CCOCC1	GLP1R inv ag 10µM
CN1/C(=C\C(=O)Nc2cccc(Cl)c2)C(C)(C)c2ccccc21	GLP1R inv ag 5µM, GLP1R cytotox inconclusive
CCN(CC)C(=O)CN1C(=O)C2(OCC(C)(C)CO2)c2ccccc21	none
Cc1cc2c(cc1NC(=O)c1ccc(C(C)(C)C)cc1)n(C)c(=O)c(=O)n2C	none (no result: GLP-1R agonist)
CCCN(CC1CC1)C(=S)NC(=O)c1cc(Br)ccc1Cl	GLP1R cytotox 3.2µM
Cc1ccccc1Nc1cc(C(=O)NCCCN2CCN(c3cccc(Cl)c3)CC2)c2ccccc2n1	GLP1R inv ag inconclusive (no result: GLP-1R agonist)
O=C1CCCc2ccccc2N1Cc1ccccc1Cl	GLP1R inv ag inconclusive
COc1ccc(/C(C)=N/NC(=S)Nc2cc(C)ccc2C)cc1	GLP1R inv ag inconclusive, GLP1R cytotox 3.5µM, PTHR1 ag inconclusive
COc1ccccc1NC(=O)CCCCCN1C(=O)c2cccc([N+](=O)[O-])c2C1=O	none
O=C(NCC(c1cccs1)N1CCOCC1)c1cccc(S(=O)(=O)Nc2ccc(F)cc2)c1 (configuration not stated)	none
COc1ccc(NC(=O)COC(=O)c2c3c(nc4ccccc24)CCCC3)cc1Cl	GLP1R inv ag 3.55µM, GLP1R cytotox inconclusive
Cc1ccc(C(=O)N2CCC(C(=O)c3ccc(F)cc3)CC2)cc1	GLP1R inv ag inconclusive
Cc1ccc(-n2ncc3c(Nc4ccc5c(c4)OCCO5)ncnc32)cc1C	none (no result: GLP-1R agonist)
Cc1nc(-c2ccc(C)c(S(=O)(=O)N3CCC(C(=O)Nc4ccc(Cl)cc4)CC3)c2)no1	GLP1R inv ag 10µM (no result: GLP-1R agonist)
O=C(/C(=C(\O)c1ccccc1)c1nc2ccccc2[nH]1)c1ccccc1	GLP1R inv ag 10µM, GLP1R cytotox inconclusive
CCOC(=O)c1c(-c2ccccc2)oc2ccc(OCc3ccc(C)cc3)cc12	PTHR1 ag inconclusive (no result: GLP-1R agonist)
O=C(NCc1ccccc1)C(CCc1ccccc1)n1c(=O)c(-c2cc3ccccc3[nH]2)nc2ccccc21 (configuration not stated)	GLP1R inv ag 5.6µM (no result: GLP-1R agonist)
O=C(N/N=C/c1cn(-c2ccccc2)nc1-c1cccs1)c1ccc(Cl)cc1	GLP1R inv ag 6.3µM
C[C@@H]1CN([C@@H](C)CO)C(=O)c2cc(NC(=O)C3CC3)ccc2O[C@@H]1CN(C)Cc1ccc(Cl)c(Cl)c1	GLP1R inv ag 11µM
CC(C)CC1=NN(C(=O)c2ccncc2)C(O)(C(F)(F)F)C1 (configuration not stated)	GLP1R inv ag 1.12µM
CC(C)C(=O)Nc1cccc(C(=O)NCc2ccc3c(c2)OCO3)c1	none
S=C(NCc1cccs1)Nc1cccc2ccccc12	GLP1R inv ag inconclusive
